# Many of the other results were omitted from the sample, so hits are more common in it than they were.
# KDM5B inhibitor = KDM5B demethylase inhibition; Q9UGL1; KDM5B demethylase, FDH-coupled NADH fluorescence (FDH is formaldehyde dehydrogenase); Potency, µM (doses to about 57.7 µM), most hits filed as inhibitors; 2.6% of 220,000 active; active = well fitted inhibition curve with a large enough effect; note: 0% is about no effect; nearly all actives have a fitted effect of over 70% in size
# Target sequence (Q9UGL1 whole entry, looked up): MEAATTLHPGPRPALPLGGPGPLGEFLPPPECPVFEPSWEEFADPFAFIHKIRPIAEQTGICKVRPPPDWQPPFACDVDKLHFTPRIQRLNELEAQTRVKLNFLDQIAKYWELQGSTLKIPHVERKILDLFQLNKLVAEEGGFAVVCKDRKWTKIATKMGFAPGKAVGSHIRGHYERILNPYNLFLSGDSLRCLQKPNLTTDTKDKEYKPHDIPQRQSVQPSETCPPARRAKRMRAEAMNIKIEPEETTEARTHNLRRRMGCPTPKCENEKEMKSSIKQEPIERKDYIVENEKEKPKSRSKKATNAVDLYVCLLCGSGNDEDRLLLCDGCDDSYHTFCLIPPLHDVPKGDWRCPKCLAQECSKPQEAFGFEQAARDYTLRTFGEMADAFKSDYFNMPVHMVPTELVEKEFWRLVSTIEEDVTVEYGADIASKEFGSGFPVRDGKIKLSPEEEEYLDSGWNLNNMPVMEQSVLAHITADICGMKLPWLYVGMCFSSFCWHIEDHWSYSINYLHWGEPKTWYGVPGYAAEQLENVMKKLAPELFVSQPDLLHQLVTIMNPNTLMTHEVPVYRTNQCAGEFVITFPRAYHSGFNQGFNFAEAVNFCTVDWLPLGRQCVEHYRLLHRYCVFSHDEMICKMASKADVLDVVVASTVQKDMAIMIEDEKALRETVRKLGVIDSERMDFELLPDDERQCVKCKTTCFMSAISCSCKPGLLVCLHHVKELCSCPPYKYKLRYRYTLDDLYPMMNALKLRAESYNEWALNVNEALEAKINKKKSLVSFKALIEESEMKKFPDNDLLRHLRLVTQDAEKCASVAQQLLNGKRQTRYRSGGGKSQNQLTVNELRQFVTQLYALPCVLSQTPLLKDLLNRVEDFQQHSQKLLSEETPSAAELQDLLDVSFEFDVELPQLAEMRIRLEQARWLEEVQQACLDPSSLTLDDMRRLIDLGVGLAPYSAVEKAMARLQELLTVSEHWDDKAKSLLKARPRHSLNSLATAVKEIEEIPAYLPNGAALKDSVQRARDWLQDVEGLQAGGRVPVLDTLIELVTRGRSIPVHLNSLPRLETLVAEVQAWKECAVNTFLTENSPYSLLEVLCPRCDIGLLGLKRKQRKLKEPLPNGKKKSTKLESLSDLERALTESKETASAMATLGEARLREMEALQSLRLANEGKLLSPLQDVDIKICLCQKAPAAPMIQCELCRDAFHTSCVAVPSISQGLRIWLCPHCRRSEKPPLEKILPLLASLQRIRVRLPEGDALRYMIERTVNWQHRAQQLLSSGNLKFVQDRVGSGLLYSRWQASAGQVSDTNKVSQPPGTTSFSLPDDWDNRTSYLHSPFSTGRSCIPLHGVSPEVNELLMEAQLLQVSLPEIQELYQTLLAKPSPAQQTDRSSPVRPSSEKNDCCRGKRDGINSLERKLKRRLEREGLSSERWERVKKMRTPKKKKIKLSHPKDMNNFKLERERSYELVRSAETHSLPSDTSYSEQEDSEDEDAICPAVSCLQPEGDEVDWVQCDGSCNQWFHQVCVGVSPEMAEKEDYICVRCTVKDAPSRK
#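 Measured: NADH fluorescence change, 30 min, RT. System: KDM5BΔAP 200 nM final, H3K4me3 peptide, α-KG, Fe(II), ascorbate, NAD⁺ plus FDH, pH 7.5 HEPES. Compounds: titrated, 10 min pre-incubation with enzyme.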
# The depositor's hits bear a star; i = inactive. Potency is the fitted concentration of half-maximal effect.
SMILES,KDM5B inhibitor
COc1cc(C2NC(=O)N(C)C(C)=C2C(=O)OCCC(C)C)cc(Cl)c1O (centres undefined),i
O=C(CCCN1C(=O)COc2ccc(C(=O)COc3ccc(F)cc3Cl)cc21)NCC1CC1,i
COc1ccccc1-c1cc(NC(=O)COc2ccc(C)c(C)c2)n(-c2ccccc2)n1,i
NS(=O)(=O)c1ccc(NCS(=O)(=O)O)cc1,i
N#Cc1cccc(CN2CCOC[C@H]2c2ncc(-c3ccc(Cl)s3)[nH]2)c1,i
CN(Cc1ccc(-c2ccccc2)cc1)Cc1cccnc1,i
Cc1ccc(OCCOC(=O)Cn2cnc3c2c(=O)n(C)c(=O)n3C)cc1,i
O=C(c1cc(F)cc(Cl)c1)N1CCc2nc(-c3cccc(F)c3)[nH]c2C1,i
O=C(Nc1onc2c1CCCC2)c1cccc(Cl)c1,i
O=C(NCc1nnc2ccc(-c3ccccc3)nn12)c1ccccc1Cl,28µM*
CCS(=O)(=O)CCSCCS(=O)(=O)CC,i
Cc1ccc(CC(=O)NCCc2ccccn2)cc1,i
COc1ccc(C(=O)NCC(=O)NCc2ccc3cc(OC)ccc3c2)cc1,i
O=C(OCc1ccccc1)N1CCOCC12CCN(Cc1ccccc1)CC2,i
CNC(=O)NC(=O)CSc1nc(NC2CC2)c2ccccc2n1,i
Cc1ccc(NC(=O)c2cc(=O)c3cc(C)ccc3o2)c(C)c1,i
CN(C)c1cccc(C(=O)N2CCC3(CC2)N=C(c2cccc(Br)c2)NO3)c1,32µM*
Cc1ccc(C)c(-c2cc3c(=O)n(CCNC(=O)c4cccc(N(C)C)c4)ccn3n2)c1,32µM*
Cn1c(NCc2ccccc2Cl)nc2c1c(=O)n(Cc1ccc(Cl)cc1)c(=O)n2C,i
CC(C)CNC(=O)NC(=O)CN(C)C1CCCCCC1,i
O=C(c1ccc2nc(-c3ccc(F)cc3)cn2c1)N1CCC(F)CC1,28µM*
COc1cccc(CN2CCCCCNC(=O)[C@@H]3CCC[C@@H]32)c1,20µM*
Cc1ccc(-n2nc(C)c3c(C(=O)NCc4ccccc4)cc(C4CC4)nc32)cc1,i
COCC1CN(C(=O)c2nccn2C)CC12CCNCC2 (centres undefined),25µM*
O=C(C1CC1)N1CCN(C(=O)C2CC(=O)N(c3cccc(C(F)(F)F)c3)C2)CC1 (centres undefined),i
SMILES,KDM5B inhibitor
COc1ccccc1OCCn1c(C)nc2cc(C)c(C)cc21,i
O=C(CCc1ccc(-c2ccc(Cl)cc2)[nH]1)N[C@@H]1C[C@@H]2OCC[C@@H]21,32µM*
Cn1cnc(S(=O)(=O)N2CCCC(C(=O)NC3CCCCC3)CCNC(=O)CC2)c1 (centres undefined),i
COc1ccccc1N1CCCc2ncc(C(=O)N3CC[S+](=O)([O-])CC3)cc21,i
O=C(COc1ccc(F)cc1)NCC1Cn2cccc2CN1Cc1ccccc1 (centres undefined),25µM*
Cc1cc(C)cc(C(=O)NC(Cc2ccccc2)C(=O)N2CCN(c3ccccn3)CC2)c1 (centres undefined),25µM*
O=C(CCc1ccccc1)N1CCc2c(nc(-c3ccc(F)cc3)[nH]c2=O)C1,i
CCCN(C(=O)c1cccs1)c1nc(-c2ccccc2)cs1,i
Brc1ccccc1CNCc1ccc(Cn2cncn2)cc1,i
O=C(CCNS(=O)(=O)c1ccccc1)N1CCCCCC1,i
COc1ccc(NC(=O)C2=NO[C@@H]3CN(CCc4ccccc4)C[C@H]23)cn1,i
O=C(c1cc(F)cc(F)c1)N1CCC(CCc2ccc(O)cc2)CC1,i
COCCn1cnc2ccc(OCc3ccc(C(F)(F)F)cc3)nc2c1=O,i
COc1cccc(-n2nnc3c(N4CCN(S(=O)(=O)c5ccccc5F)CC4)ncnc32)c1,i
O=C(NCc1ccco1)N1CCCC2(C1)Nc1cccnc1NC2=NCc1ccccc1 (centres undefined),25µM*
O=C(N(Cc1ccc2cc[nH]c2c1)C1CC1)C12CC3CC(CC(C3)C1)C2,i
Cc1nc2ccc(C(=O)NCCC3CCCC3)cc2nc1C,i
CCc1ccccc1NC(=O)C1c2ccccc2C(=O)N(CCOC)C12CCCC2 (centres undefined),i
O=C(Nc1ccnn1C1CCN(C(=O)CCCc2ccccc2)CC1)c1cccc(F)c1,i
COc1cccc(-c2cn3c(n2)N(C(=O)C2CCC2)CCC3)c1,i
O=S(=O)(NCCc1cn2ccccc2n1)c1ccccc1C(F)(F)F,i
O=S(=O)(c1cccs1)N1CCCC2(C1)Nc1cccnc1NC2=NC1CCCC1 (centres undefined),11µM*
COc1cccc(C(=O)NC2CCN(c3cc(-c4cccs4)[nH]n3)CC2)c1OC,i
CCOc1nc(-c2ccc(C)cc2)ccc1-c1noc(-c2ccccc2F)n1,i
CCc1ccccc1-n1nc(-c2c(C)nc3scc(CC(=O)NCc4ccco4)n3c2=O)cc1C,28µM*
SMILES,KDM5B inhibitor
Cc1ccccc1-c1nc(-c2c(C)noc2C)cc2cc(CN(C)C)oc12,i
COc1ccc(-c2onc(C)c2C(=O)NCCCCc2ccccc2)cc1,i
CCOc1cc(CNC(=O)c2ncoc2-c2cccc(C)c2)ccc1OC,i
COc1ccc(OCCNC(=O)c2cnc3ccccc3n2)cc1,i
c1cc(-c2cc(-c3ccncc3)c3cncn3c2)cc(N2CCOCC2)c1,i
COCCCNc1ncnc2c1nnn2C,i
COc1ccc(Cl)cc1-c1ccc2c(c1)C(=O)N1CCN(C(=O)C3CCCCC3)C[C@@H]1C(=O)N2,10µM*
CCc1[nH]c(C(=O)OCC(=O)NC2CCCC2)c(C)c1C(=O)OC,i
Cc1nc(C)c(C(=O)NCC2Cn3cccc3C(=O)N2C)s1 (centres undefined),i
CN(C)CCOCC1(C)COc2ccc(C(=O)NCc3ccc(F)cc3)cc2N1 (centres undefined),40µM*
NS(=O)(=O)c1ccc(CCNC(=O)c2cc(=O)c3ccccc3o2)cc1,i
CC1(O)CCCN(c2ccc(-c3nc(CCCc4ccccc4)no3)cn2)C1 (centres undefined),22µM*
N#Cc1cccc(CN[C@@H]2CO[C@H](CNC(=O)c3cccs3)[C@H]2O)c1,i
C=CCn1c(SCC(=O)O)nc2c1c(=O)[nH]c(=O)n2C,i
CN1CC(=O)N(C2CCC2)Cc2c(NC3CCCC3)ncnc21,i
COc1cccc(-c2ccc(CN3C4CCC3CN(C(=O)c3ccncc3)C4)cc2)c1,i
O=C(CNC(=O)c1cc2ccccc2oc1=O)c1ccccc1,i
COc1ncccc1Nc1cnc2ccc(-c3ccc(F)cc3)nn12,i
COCCNc1nc2c(S(=O)(=O)c3ccc(C)c(C)c3)nnn2c2ccccc12,79µM*
N#Cc1cccc(N2CCC3(CC(=O)NC3=O)C2)n1 (centres undefined),28µM*
O=C1NC2(CCCN([S+](=O)([O-])c3cccs3)C2)Oc2ccccc21 (centres undefined),i
CCc1ccc(N2CC(c3noc(-c4nccc5ccccc45)n3)CC2=O)cc1 (centres undefined),32µM*

# From PubChem
